This is a sample that favours compounds with a hit; in the whole collection about 1.8% have one here.
Fam108B counter: mouse Fam108B serine hydrolase inhibitors, primary screen, counter-screen for RBBP9 inhibitor project, biochemical, fluorescence polarization. recombinant Fam108B, FP-Rh probe fluorescence polarization. 300,000 tested, 0.33% active. inhibition, % at 9.51 µM;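 active = inhibition above the screen mean inhibition plus 3 SD, computed separately per campaign, cut at about 18% in these data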;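 also: inhibitors lower polarization as less probe binds the enzyme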
PME-1 primary: PME-1 inhibitors via competitive probe labeling, primary screen, biochemical, fluorescence polarization, FP-Rh probe, HTS; Protein phosphatase methylesterase 1 (Homo sapiens), Q9Y570; recombinant PME-1; inhibition, % at 5.9 µM; 320,000 tested, 0.53% active;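 active = inhibition above the campaign mean of all compounds plus 3 SD, cut at about 26% in these data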;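 also: competitive labeling of PME-1 active site by serine hydrolase directed probe; inhibitors block probe labeling so polarization falls and inhibition rises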
GSTO1 counter: inhibitors of recombinant GSTO1, primary screen, counter-screen for RBBP9 inhibitor project, biochemical, fluorescence polarization; Glutathione S-transferase omega-1 (Homo sapiens), P78417; activity-based probe fluorescence polarization; inhibition, % at 5.96 µM; 300,000 tested, 1.1% active; AID 1974, 2009;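 active = inhibition above the campaign mean inhibition plus 3 SD, cut at about 35% in these data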
Target sequence (P78417 whole entry, looked up): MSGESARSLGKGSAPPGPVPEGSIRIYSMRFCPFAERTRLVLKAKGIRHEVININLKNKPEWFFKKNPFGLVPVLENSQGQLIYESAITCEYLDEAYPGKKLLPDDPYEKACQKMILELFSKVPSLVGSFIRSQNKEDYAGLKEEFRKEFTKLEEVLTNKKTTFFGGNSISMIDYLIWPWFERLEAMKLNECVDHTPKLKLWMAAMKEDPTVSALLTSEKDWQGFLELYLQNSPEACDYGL
LYPLA2 inh: LYPLA2 inhibitors, primary screen, counter-screen for PME1 inhibitor project, biochemical, fluorescence polarization, FP-Rh probe ABPP. Acyl-protein thioesterase 2 (Homo sapiens), O95372. 320,000 tested, 0.38% active. inhibition, % at 5.9 µM. recombinant LYPLA2;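 active = inhibition above the screen-wide mean plus 3 SD, limit set per campaign, cut at about 26% in these data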
Target sequence (O95372 whole entry, looked up): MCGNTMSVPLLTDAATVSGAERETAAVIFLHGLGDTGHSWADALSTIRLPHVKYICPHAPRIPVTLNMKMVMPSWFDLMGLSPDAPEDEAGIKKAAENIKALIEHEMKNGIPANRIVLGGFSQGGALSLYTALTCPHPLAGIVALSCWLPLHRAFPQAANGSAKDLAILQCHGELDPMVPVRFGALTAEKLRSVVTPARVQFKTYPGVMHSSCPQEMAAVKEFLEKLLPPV
LYPLA1 counter: LYPLA1 inhibitors, primary screen, counter-screen for PME1 inhibitor project, biochemical, fluorescence polarization, FP-Rh probe ABPP; 320,000 tested, 0.16% active; inhibition, % at 5.9 µM; recombinant LYPLA1; Acyl-protein thioesterase 1 (Homo sapiens), O75608;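 active = inhibition above the mean of all tested compounds plus 3 SD, set per campaign, cut at about 14% in these data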;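 also: inhibitors block serine hydrolase probe labeling of LYPLA1 so polarization falls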
PAD4 FP inh: human PAD4 inhibitors, primary screen, biochemical, fluorescence polarization, 1536-well format. recombinant PAD4, RCA probe fluorescence polarization. inhibition, % at 6.36 µM. 330,000 tested, 0.41% active. AID 485272, 2010;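 active = percent inhibition above a cutoff equal to the mean of all tested compounds plus 3 SD, cut at about 15% in these data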
LYPLA2 confirm: LYPLA2 inhibitors, retest, confirmation, counter-screen for PME1 inhibitor project, biochemical, fluorescence polarization, FP-Rh probe ABPP; shares compounds with LYPLA2 inh; recombinant LYPLA2; inhibition, % at 5.9 µM; 1,100 tested, 72% active;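 active = mean inhibition across replicates above the hit cutoff set in the primary screen, cut at about 26% in these data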;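 also: blocked labeling of the enzyme by serine hydrolase FP-Rh probe lowers polarization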
LYPLA2 gel ABPP: LYPLA2 inhibitors in proteome, late-stage follow-up, gel-based competitive ABPP, fluorescence, assay provider; shares compounds with LYPLA2 inh; rhLYPLA2 in mouse brain proteome, gel ABPP FP-Rh; inhibition, % at 20 µM; 150 tested, 30% active; AID 652029, 2013;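 active = inhibition of LYPLA2 enzyme probe labeling above about 50%, limit read from the data; inactive = inhibition below that limit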;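 also: loss of FP-Rh probe labeling of the LYPLA2 gel band measured as band density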
Numbers stand for hits.

`COc1ccccc1C(=O)NC(=S)Nc1ccc(N2CCN(C(=O)c3ccco3)CC2)cc1` gave Fam108B counter inactive, PME-1 primary inactive, GSTO1 counter inactive, LYPLA2 inh 27, LYPLA1 counter inactive, PAD4 FP inh inactive and LYPLA2 confirm inactive.
NC(=O)C(=O)N/N=C/c1c(F)c(F)c(F)c(F)c1F was read as Fam108B counter inactive, PME-1 primary inactive, GSTO1 counter inactive, LYPLA2 inh inactive, LYPLA1 counter inactive and PAD4 FP inh inactive.
For COc1ccc(N2CCN(C(=O)C3CCN(S(=O)(=O)c4cccs4)CC3)CC2)cc1 the results were Fam108B counter inactive, PME-1 primary inactive, GSTO1 counter inactive, LYPLA2 inh 43, LYPLA1 counter inactive, PAD4 FP inh inactive, LYPLA2 confirm 52 and LYPLA2 gel ABPP inactive.
For O=C(Nc1ccc(N2CCN(C(=O)c3cccs3)CC2)cc1)c1ccccc1Cl the results were Fam108B counter inactive, PME-1 primary inactive, GSTO1 counter inactive, LYPLA2 inh 41, LYPLA1 counter inactive, PAD4 FP inh inactive and LYPLA2 confirm 41.
Screening COc1ccc(CSc2nncn2N)cc1Br returned Fam108B counter inactive, PME-1 primary inactive, GSTO1 counter inactive, LYPLA2 inh inactive, LYPLA1 counter inactive and PAD4 FP inh inactive.
For NC(=O)CN1CCN(c2cccc(Cl)c2)CC1 the results were Fam108B counter inactive, PME-1 primary inactive, GSTO1 counter inactive, LYPLA2 inh inactive, LYPLA1 counter inactive and PAD4 FP inh inactive.
`CCC(=O)Nc1nc(CC(=O)Nc2ccccc2OC)cs1` gave Fam108B counter inactive, PME-1 primary inactive, GSTO1 counter inactive, LYPLA2 inh inactive, LYPLA1 counter inactive and PAD4 FP inh inactive.
Cc1ccc(Nc2c([N+](=O)[O-])cc(C(=O)N3CC(=O)Nc4ccccc43)cc2[N+](=O)[O-])c(C)c1 was read as Fam108B counter inactive, PME-1 primary inactive, GSTO1 counter inactive, LYPLA2 inh 27, LYPLA1 counter inactive, PAD4 FP inh inactive and LYPLA2 confirm 28.
Screening Nc1ccc(Oc2ccc([N+](=O)[O-])cc2[N+](=O)[O-])cc1 returned Fam108B counter inactive, PME-1 primary inactive, GSTO1 counter inactive, LYPLA2 inh 54, LYPLA1 counter inactive, PAD4 FP inh inactive, LYPLA2 confirm 57 and LYPLA2 gel ABPP inactive.
`CC1=NN(c2ccccc2)C(=O)/C1=C\c1ccc(Oc2ccc([N+](=O)[O-])cc2[N+](=O)[O-])cc1` gave Fam108B counter inactive, PME-1 primary inactive, GSTO1 counter 77, LYPLA2 inh 41, LYPLA1 counter inactive, PAD4 FP inh 51 and LYPLA2 confirm 31.
`CCOC(=O)COc1ccc(/C=C2/C(=O)NN(c3ccc(F)cc3)C2=O)cc1OC` gave Fam108B counter inactive, PME-1 primary inactive, GSTO1 counter inactive, LYPLA2 inh inactive, LYPLA1 counter inactive and PAD4 FP inh inactive.
`COc1cccc(OC)c1C(=O)Nc1ccc(N2CCN(C(=O)c3cccs3)CC2)cc1` gave Fam108B counter inactive, PME-1 primary inactive, GSTO1 counter inactive, LYPLA2 inh inactive, LYPLA1 counter inactive and PAD4 FP inh inactive.
For O=C(O)c1ccccc1SCc1cn2cc(Cl)ccc2n1 the results were Fam108B counter inactive, PME-1 primary inactive, GSTO1 counter inactive, LYPLA2 inh 32, LYPLA1 counter inactive, PAD4 FP inh inactive and LYPLA2 confirm inactive.
`Cc1noc(NS(=O)(=O)c2ccc(NC(=O)c3cccc(S(=O)(=O)Nc4ccccc4F)c3)cc2)c1C` gave PAD4 FP inh inactive.
CNC(=O)c1c(NC(=O)c2ccc(S(=O)(=O)N3CC(C)OC(C)C3)cc2)sc2c1CCN(C(C)C)C2 (centres undefined) was read as Fam108B counter inactive, PME-1 primary inactive, GSTO1 counter inactive, LYPLA2 inh inactive, LYPLA1 counter inactive and PAD4 FP inh inactive.
`O=C(COc1cc2oc(=O)cc(-c3ccccc3)c2cc1Cl)NCC1CCC(C(=O)O)CC1` (centres undefined) gave Fam108B counter inactive, PME-1 primary inactive, GSTO1 counter inactive, LYPLA2 inh 42, LYPLA1 counter inactive, PAD4 FP inh inactive and LYPLA2 confirm 37.
COc1cc(/C=C2\C(=O)N(c3ccccc3)N=C2C)ccc1Oc1ccc([N+](=O)[O-])cc1[N+](=O)[O-] was read as Fam108B counter inactive, PME-1 primary inactive, GSTO1 counter inactive, LYPLA2 inh 31, LYPLA1 counter inactive, PAD4 FP inh 44 and LYPLA2 confirm inactive.
CCOc1ccc(C(=O)NC(=S)Nc2ccc(NC(=O)CC)cc2)cc1[N+](=O)[O-] was read as Fam108B counter inactive, PME-1 primary inactive, GSTO1 counter inactive, LYPLA2 inh 28, LYPLA1 counter inactive, PAD4 FP inh inactive and LYPLA2 confirm 27.
`O=C(Nc1ccc(N2CCN(C(=O)c3ccco3)CC2)c(Cl)c1)c1c(F)c(F)c(F)c(F)c1F` gave Fam108B counter inactive, PME-1 primary inactive, GSTO1 counter inactive, LYPLA2 inh 62, LYPLA1 counter inactive, PAD4 FP inh inactive, LYPLA2 confirm 64 and LYPLA2 gel ABPP 50.
CC(=O)c1ccc(N2CCN(c3ccnc4cc(Cl)ccc34)CC2)cc1 was read as Fam108B counter inactive, PME-1 primary inactive, GSTO1 counter inactive, LYPLA2 inh 36, LYPLA1 counter inactive, PAD4 FP inh inactive and LYPLA2 confirm 27.
Screening COC(=O)/C=c1/sc2nc3ccccc3n2c1=O returned Fam108B counter inactive, PME-1 primary inactive, GSTO1 counter inactive, LYPLA2 inh inactive, LYPLA1 counter inactive and PAD4 FP inh inactive.
Screening O=C1CCN(Cc2cccnc2)CCN1[C@H](CO)Cc1ccccc1 returned Fam108B counter inactive, PME-1 primary inactive, GSTO1 counter inactive, LYPLA2 inh inactive, LYPLA1 counter inactive and PAD4 FP inh inactive.
`Cc1cccc2cc3c(NC(=O)C(C)(C)C)nn(CC(C)C)c3nc12` gave Fam108B counter inactive, PME-1 primary inactive, GSTO1 counter inactive, LYPLA2 inh inactive, LYPLA1 counter inactive and PAD4 FP inh inactive.

Assay outcomes deposited in PubChem BioAssay by The Scripps Research Institute Molecular Screening Center.
